# Sampled rows, rich in hits. Any-hit rate of the full collection: about 4.6%.
# TRHR enhancer – allosteric enhancers of human TRH receptor; AID 493056; hit rate 0.66% among 360,000; enhancement, % at 2 µM; TRHR cells, fluo-8 calcium fluorescence, EC20 TRH enhancement; P34981; in the data active = enhancement above about 30%; also: 0% is about no effect
# Target sequence (P34981 whole entry, looked up): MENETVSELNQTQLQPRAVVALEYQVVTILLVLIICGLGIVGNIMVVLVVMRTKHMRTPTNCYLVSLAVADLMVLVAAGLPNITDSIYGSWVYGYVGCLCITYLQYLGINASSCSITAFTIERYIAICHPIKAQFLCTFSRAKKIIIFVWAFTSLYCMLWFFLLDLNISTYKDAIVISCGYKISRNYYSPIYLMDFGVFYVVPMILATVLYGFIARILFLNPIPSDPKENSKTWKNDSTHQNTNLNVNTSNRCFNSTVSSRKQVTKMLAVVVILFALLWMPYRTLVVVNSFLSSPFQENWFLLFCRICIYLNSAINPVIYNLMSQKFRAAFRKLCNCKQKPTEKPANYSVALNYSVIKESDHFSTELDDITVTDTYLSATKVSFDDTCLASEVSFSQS
#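 Enhancer read-out: after compound pinning and an initial kinetic agonist-mode read, an EC20 of TRH (10 nM final) was injected and fluo-8 calcium signal (Ex 480/Em 530) followed at 1 s/cycle for 100 cycles in TRHR-expressing cells.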
# D1 potentiator – potentiators of human D1 dopamine receptor; P21728; HEK293 TREx D1 cells, calcium flux, dopamine EC20 potentiation; potentiation, % at 10 µM; hit rate 0.036% among 360,000; in the data active = potentiation above about 30%; also: 0% is about no effect
# D1 antagonist – human D1 dopamine receptor antagonism. P21728. HEK293 TREx D1 cells, calcium flux, dopamine EC80; stronger effect = lower value. activity change, negative = inhibition, % at 10 µM. hit rate 3.2% among 360,000. AID 504652; in the data active = activity change below about -30%; also: % is scaled to controls: 0 for no effect and ±100 for the full control effect
#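 Tetracycline-induced HEK293 T-REx cells with force-coupled D1 receptor were loaded with a no-wash calcium dye. Compound was added after a 10 s baseline and read kinetically for 180 s; EC80 dopamine was then added and calcium flux followed another 180 s.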
# D1 ag – human D1 receptor agonism | activation, % at 2 µM | HEK293 T-REx D1 cells, calcium flux, agonist mode | hit rate 1% among 360,000; also: 0% is about no effect
#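 Tetracycline-induced HEK293 TREx D1 cells, force-coupled to calcium signalling, were dye-loaded with a no-wash calcium kit. Compound was pin-added after a 10 s baseline. Fluorescence was read kinetically at 1 cycle/s for 180 s, with calcium rises flagged as agonism.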
# TRHR agonist – TRH receptor (human) agonism; TRHR cells, calcium flux fluo-8, FDSS agonist mode; P34981; AID 493084; activation, % at 2 µM; hit rate 0.18% among 360,000; also: 0% is about no effect
#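 Agonist-mode FDSS calcium read (Ex 480/Em 530, 1 s cycles) in 1536-well TRHR cells with fluo-8 dye, after 10-cycle baseline and 23 nL compound addition; TRH at EC20 (10 nM final) added afterwards for the enhancer phase.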
# Numbers without * were called inactive; . = no result shown; ! = repeats disagree. Rule as the data show it, unless noted: active = activation above about 30%; inactive = the rest.
SMILES,TRHR enhancer,D1 potentiator,D1 antagonist,D1 ag,TRHR agonist
Cc1nn2c(-c3cccc(NC(=O)c4ccc(Cl)cc4)c3)nnc2c2ccccc12,42.2*,-2.7,3.9,0.0,-0.5
CCOC(=O)N1CCN(CC(=O)Nc2nnc(C(F)(F)F)s2)CC1,4.9,7.2,-17.5,-2.6,0.4
Cc1ccc(C(=O)C2=C(O)C(=O)N(CCCN(C)C)C23C(=O)N(C)c2ccccc23)o1 (stereo unspecified),-0.5,4.6,8.1,2.2,-0.6
Cc1nnc(NC(=O)CSc2nnc(Cc3cccn3C)n2-c2ccccc2)s1,39.3*,-8.8,10.2,2.9,0.2
CC(NC(=O)c1ccc2nc(CCc3ccccc3)oc2c1)c1ccccc1 (stereo unspecified),4.0,-0.5,1.7,6.5,0.1
CCOc1ccc(C(=O)NCCC(=O)N2CCC3(CC2)NCCc2[nH]cnc23)cc1OCC,1.4,4.6,-63.0*,0.7,0.4
CCN(c1ccc(C)cc1C)S(=O)(=O)c1nnc(NC(=O)c2ccc(F)cc2)s1,10.1,-1.3,1.4,-1.2,-0.1
COc1ccc(N2CCN(CCCNC(=O)C3COc4ccccc4C3)CC2)cc1 (stereo unspecified),7.6,-0.8,-18.7,13.1,0.1
CC(C)C(NC(=O)c1ccc(F)cc1)C(=O)N1CCC1 (stereo unspecified),2.5,-6.7,-37.3*,0.0,1.0
CCN(c1ccc(OC)cc1)S(=O)(=O)c1c(C(=O)N2CCCCCC2)c(C)n(C)c1C,0.4,1.9,-4.1,0.8,-0.2
COc1ccc(CCNCC(O)Cn2c3ccccc3c3ccccc32)cc1OC (stereo unspecified),-7.0,-4.8,-18.9,55.3*,1.8
Cc1ccc(NC(=S)Nc2cccc(S(=O)(=O)Nc3c(C)n(C)n(-c4ccccc4)c3=O)c2)cc1,32.4*,-7.0,8.8,3.3,-0.2
Cc1ccc(S(=O)(=O)N2CCOCC2)cc1C(=O)OC1CCOC1=O (stereo unspecified),-8.2,-3.0,-10.9,4.2,-0.2
CCOc1ccccc1NC(=O)CN1CCC(NC(=O)c2ccccc2C)CC1,-6.4,-3.7,-8.5,2.3,-1.3
O=C(Nc1ccc(Br)cc1)c1cccc(N2C(=O)C3C4CCC(C4)C3C2=O)c1 (stereo unspecified),1.3,-5.5,-39.5*,5.8,-0.7
CCOC(=O)c1cc2c(ccn2C)n1CC(=O)N1CCN(c2cccc(C(F)(F)F)c2)CC1,7.7,0.9,-38.0*,3.0,-0.3
COc1ccc2c(c1)CCC/C2=N/OC(=O)c1ccccc1OC,-2.5,-4.0,-32.8*,19.8,-0.1
CNc1nc(Oc2ccccc2C(=O)OC)nc(SC)n1,-6.4,-5.3,-40.3*,1.2,-0.8
CCOC(=O)Cc1csc(NC(=O)CN(C)S(=O)(=O)c2cccc3cccnc23)n1,-1.0,.,-46.0*,4.7,0.0
COc1ccc(CNC(=O)COc2ccc(C(=O)c3ccc(F)cc3)cc2)cc1,-5.7,-1.1,-30.4*,10.2,0.0
NC(=O)c1ccc(/C=N/O)nc1,37.6*,1.2,3.3,3.0,0.2
CC(Nc1ccc(S(=O)(=O)N2CCN(C)CC2)cc1[N+](=O)[O-])c1ccccc1 (stereo unspecified),-6.1,-5.8,-73.1*,1.1,-0.2
O=C(NC(Nc1nc2ccc([N+](=O)[O-])cc2s1)(C(F)(F)F)C(F)(F)F)c1ccccc1Cl,-4.8,-2.1,-36.0*,24.7,7.7
Oc1sc(C=Nc2ccc(F)cc2)c2ccccc12,-2.0,-7.2,-24.6,131.6*,-0.9
COc1ccc(NC(=O)CCn2cnnn2)cc1,0.9,0.1,6.4,3.4,1.6
CCCCC(=O)NC(=S)Nc1cc(C(=O)O)ccc1OC,2.3,-4.8,-13.7,6.7,0.0
Cc1cccc(NC(=O)c2sc3nc(-c4ccccc4)cn3c2C)c1C,7.5,-2.3,5.5,5.9,0.3
CCOC(=O)c1sc2ccccc2c1OC(=O)c1ccccc1,-0.6,3.5,4.2,9.0,0.5
CCOC(=O)C1(Cc2ccccc2)CCN(Cc2ccc3c(c2)OCCO3)CC1,-2.8,-4.4,-8.1,11.7,-2.2
O=C(NC(NC(=S)Nc1cc(Cl)ccc1Cl)C(Cl)(Cl)Cl)c1ccco1 (stereo unspecified),-1.8,-7.3,-40.4*,26.5,0.4

# Assay outcomes (PubChem)
